Measurements reported in PubChem BioAssay (Tox21).
Inconclusive results are not listed. The source made the active and inactive calls. Unless noted, calls come from the whole dose curve; as a rule, active = well fitted curve in the direction sought with a large enough effect in the repeat runs; inconclusive = weak or mixed curves; inactive = no such curve, though single readings can be large; an effect the other way counts as inactive or inconclusive.

Legend:
[1] = qHTS assay to identify small molecule antagonists of the estrogen related receptor (ERR) signaling pathway from Tox21 library - cell viability counter screen (AID 1224834); note: nearly all actives have a fitted effect of over 30% in size; note: potency is the fitted concentration of half-maximal effect
In short: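 Cytotoxicity of test substances is gauged in the same ERR cells used for the antagonist screen, after 17.5 h of compound treatment at 37 C, by CellTiter-Fluor fluorescence measured after 30 min.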

[2] = target: Luciferin 4-monooxygenase (Photinus pyralis) (UniProt P08659); assay: qHTS assay to identify small molecule inhibitors of firefly luciferase (AID 1224835); note: nearly all actives have a fitted effect of over 25% in size; note: potency is the fitted concentration of half-maximal effect; for activity change, negative = inhibition: series mostly up to about 120 µM
Luciferin 4-monooxygenase (Photinus pyralis), sequence (P08659 whole entry, looked up): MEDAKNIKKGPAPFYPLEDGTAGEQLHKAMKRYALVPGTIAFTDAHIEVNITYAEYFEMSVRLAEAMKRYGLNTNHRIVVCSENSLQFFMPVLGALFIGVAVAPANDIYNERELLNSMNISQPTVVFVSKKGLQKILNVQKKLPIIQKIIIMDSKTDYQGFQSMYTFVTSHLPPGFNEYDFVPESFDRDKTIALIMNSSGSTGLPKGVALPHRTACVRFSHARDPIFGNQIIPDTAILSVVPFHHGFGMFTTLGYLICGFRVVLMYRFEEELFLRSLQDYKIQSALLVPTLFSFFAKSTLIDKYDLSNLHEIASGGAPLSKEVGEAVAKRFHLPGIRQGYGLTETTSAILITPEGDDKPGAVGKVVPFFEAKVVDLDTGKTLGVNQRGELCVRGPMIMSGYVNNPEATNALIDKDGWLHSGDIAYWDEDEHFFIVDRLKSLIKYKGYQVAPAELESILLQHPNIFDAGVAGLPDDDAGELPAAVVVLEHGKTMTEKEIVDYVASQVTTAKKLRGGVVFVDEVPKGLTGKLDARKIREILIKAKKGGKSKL
In short: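 Inhibition of purified Photinus luciferase is measured by luminescence. Substrate levels (D-luciferin, ATP) sit at their KM values. Each compound is tested in a concentration series.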

[3] = qHTS assay to identify small molecule agonists of the constitutive androstane receptor (CAR) signaling pathway - cell viability counter screen (AID 1224836); note: nearly all actives have a fitted effect of over 45% in size; note: potency is the fitted concentration of half-maximal effect; for viability change, negative = cytotoxic: series mostly up to about 92 µM
In short: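 23 h treatment, 37 C, 5% CO2. Cell line: HepG2 stably expressing hCAR with a CYP2B6-2.2kb construct. Co-treatment: PK11195, 0.75 uM final. Read-out: CellTiter-Fluor fluorescence intensity.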

[4] = qHTS assay to identify small molecule antagonists of the constitutive androstane receptor (CAR) signaling pathway - cell viability counter screen (AID 1224837); note: nearly all actives have a fitted effect of over 45% in size; note: potency is the fitted concentration of half-maximal effect; for activity change, negative = cytotoxicity: series mostly up to about 92 µM
In short: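 Multiplexed cytotoxicity read-out for the CAR antagonist screen: double-stable HepG2-CYP2B6-hCAR cells co-treated with 50 nM CITCO (final) and compound over 15 concentrations, incubated 23 hr, then assessed by CellTiter-Fluor fluorescence.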

[5] = target: Nuclear receptor subfamily 1 group I member 3 (Homo sapiens) (UniProt Q14994); assay: qHTS assay to identify small molecule antagonists of the constitutive androstane receptor (CAR) signaling pathway (AID 1224838); note: nearly all actives have a fitted effect of over 40% in size
Nuclear receptor subfamily 1 group I member 3 (Homo sapiens), sequence (Q14994 whole entry, looked up): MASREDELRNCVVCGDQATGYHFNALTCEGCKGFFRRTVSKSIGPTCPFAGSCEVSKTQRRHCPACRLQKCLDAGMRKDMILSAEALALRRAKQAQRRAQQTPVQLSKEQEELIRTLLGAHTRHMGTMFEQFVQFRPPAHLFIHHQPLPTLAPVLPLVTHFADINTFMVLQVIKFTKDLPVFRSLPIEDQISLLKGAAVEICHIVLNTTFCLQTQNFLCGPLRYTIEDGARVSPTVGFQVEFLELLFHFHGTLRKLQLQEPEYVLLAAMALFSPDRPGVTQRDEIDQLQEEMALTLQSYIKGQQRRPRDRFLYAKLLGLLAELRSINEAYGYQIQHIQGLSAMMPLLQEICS
In short: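 Compounds were titrated across 15 concentrations onto HepG2 cells double-stably expressing hCAR and a CYP2B6-2.2kb reporter, together with 50 nM CITCO (final). After 24 h at 37 C, luciferase activity was measured by luminescence.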

[6] = target: Nuclear receptor subfamily 1 group I member 3 (Homo sapiens) (UniProt Q14994); assay: qHTS assay to identify small molecule agonists of the constitutive androstane receptor (CAR) signaling pathway (AID 1224839); note: nearly all actives have a fitted effect of over 15% in size; note: potency is the fitted concentration of half-maximal effect;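 for activation: HepG2 cells stably carrying human CAR and a CYP2B6 luciferase reporter; series mostly up to about 92 µM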
In short: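 Compounds tested at 15 concentrations on HepG2 cells stably harbouring hCAR and CYP2B6-2.2kb reporter constructs, co-treated with PK11195 (0.75 uM final), 24 h at 37 C; luminescent reporter signal quantified.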

[7] = qHTS assay to identify small molecule antagonists of the estrogen related receptor signaling pathway with the pleiotropic PPARgamma coactivator (PGC) from Tox21 10K library - cell viability counter screen (AID 1224840; active = well fitted cell-killing curve with a large enough effect in the repeat runs, not every such curve was filed as active; note: nearly all actives have a fitted effect of over 40% in size; note: potency is the fitted concentration of half-maximal effect)
In short: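 Step one, plate 2,000 PGC/ERR cells per well; step two, incubate 6 h at 37 C/5% CO2; step three, pin-transfer compounds; step four, incubate 17.5 h; step five, add CellTiter-Fluor and read fluorescence after 30 min.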

[8] = qHTS assay to identify small molecule agonists of the estrogen related receptor signaling pathway with the pleiotropic PPARgamma coactivator (PGC) (AID 1224823)
In short: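 Steps: plate PGC/ERR cells at 2,000 cells/well; incubate 6 h, 37 C/5% CO2; pin-transfer compounds (DMSO); incubate 18 h, 37 C; add One-Glo; 30 min RT; read luminescence.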

[9] = qHTS assay to identify small molecule agonists of the estrogen related receptor signaling pathway with the pleiotropic PPARgamma coactivator (PGC) from Tox21 10K library (AID 1224842); note: nearly all actives have a fitted effect of over 15% in size; note: potency is the fitted concentration of half-maximal effect
In short: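 Luminescence from One-Glo (30 min, room temperature) measured after PGC/ERR cells had 18 h at 37 C with pinned compound (23 nL in DMSO). Cells had been seeded at 2,000 per well and pre-incubated 6 h.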

[10] = qHTS assay to identify small molecule antagonists of the estrogen related receptor signaling pathway with the pleiotropic PPARgamma coactivator (PGC) from Tox21 10K library (AID 1224841; call rule not given here; note: series mostly up to about 92 µM; actives are mostly falling curves and most rising ones were filed inactive; nearly all actives have a fitted effect of over 50% in size)
In short: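 Antagonism in this quantitative HTS is taken from loss of luciferase signal in PGC/ERR cells. Cells (2,000/well) are treated with compounds in DMSO after a 6 h settling period and read by One-Glo luminescence after 18 h.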
% is set by controls: 0 for no effect and ±100 for the full control effect.

C1CCN(CN2CCCCC2)CC1
inactive: Potency [1] | Potency [2] | Potency [3] | Potency [4] | Potency [5] | Potency [6] | Potency [7]

O=C(O)c1cc(C(=O)O)cc([N+](=O)[O-])c1
inactive: Potency [1] | Potency [2] | Potency [3] | Potency [4] | Potency [5] | Potency [6] | Potency [7]

CCC(C(=O)O)c1ccc(N2Cc3ccccc3C2=O)cc1 (configuration not stated)
inactive: Potency [1] | Potency [3] | Potency [4] | Potency [5] | Potency [7]
active: Potency [2] 9.77 µM | Potency [6] 5.96 µM

CC(C(=O)O)c1ccc(/C=C2\CCCCC2=O)cc1 (configuration not stated)
active: Potency [2] 30.9 µM | Potency [6] 26.6 µM
inactive: Potency [1] | Potency [3] | Potency [4] | Potency [5] | Potency [7]

Cc1nc2sccn2c(=O)c1CCN1CCC(=C(c2ccc(F)cc2)c2ccc(F)cc2)CC1
inactive: outcome [8] | Potency [1] | Potency [2] | Potency [4] | Potency [6] | Potency [7] | Potency [9]

SCCOCCOCCS
inactive: Potency [1] | Potency [2] | Potency [3] | Potency [4] | Potency [5] | Potency [6] | Potency [7]

CC(C)(C)N
inactive: Potency [1] | Potency [2] | Potency [3] | Potency [4] | Potency [5] | Potency [6] | Potency [7]

C=CCCC
inactive: Potency [1] | Potency [2] | Potency [3] | Potency [4] | Potency [5] | Potency [6] | Potency [7]

COC(=O)c1cc(Cl)ccc1[N+](=O)[O-]
inactive: Potency [1] | Potency [2] | Potency [3] | Potency [4] | Potency [5] | Potency [6] | Potency [7]

CC1=C(C)C(=O)C(CCCCC#CCCCC#CCO)=C(C)C1=O
inactive: outcome [8] | Potency [2] | Potency [3] | Potency [4] | Potency [5] | Potency [7] | Potency [9]
active: Potency [1] 23.7 µM

Nc1ccc(-c2ccc(F)cc2)cc1
inactive: Potency [1] | Potency [3] | Potency [4] | Potency [5] | Potency [7] | Potency [10]
active: Potency [2] 31.7 µM | Potency [6] 27.3 µM | Potency [9] 5.45 µM

CC(C)CCCCCCCOC(=O)c1ccc(C(=O)OCCCCCCCC(C)C)c(C(=O)OCCCCCCCC(C)C)c1
inactive: Potency [1] | Potency [2] | Potency [3] | Potency [4] | Potency [5] | Potency [6] | Potency [7] | Potency [9]

O=C(O)c1ccc2c(c1)nc(C(=O)NC1CCN(C3CC3)CC1)n2Cc1cc(-c2ccc(Cl)s2)on1
inactive: viability change, negative = cytotoxic [1] -4.05% [at 19 µM] | activity change, negative = inhibition [2] -1.8% [at 23.6 µM] | viability change, negative = cytotoxic [3] 0.0204% [at 19 µM] | activity change, negative = cytotoxicity [4] 10.8% [at 19 µM] | activity, negative = inhibition [5] 19.9% [at 19 µM] | activation [6] -1.53% [at 19 µM] | viability change, negative = cytotoxic [7] -11.5% [at 19 µM]

CCCCCCCCNC
inactive: Potency [1] | Potency [2] | Potency [3] | Potency [4] | Potency [5] | Potency [7]

CCCCCO
inactive: Potency [1] | Potency [2] | Potency [3] | Potency [4] | Potency [5] | Potency [6] | Potency [7] | Potency [10] | Potency [9]

Cc1c(Cl)cccc1Nc1ccccc1C(=O)O
inactive: Potency [1] | Potency [2] | Potency [3] | Potency [4] | Potency [5] | Potency [7]

O=C1c2ccccc2C(=O)C1c1ccc2cc(S(=O)(=O)O)cc(S(=O)(=O)O)c2n1
active: Potency [1] 29.5 µM | Potency [2] 30.6 µM | Potency [3] 66.1 µM | Potency [4] 52.5 µM | Potency [6] 41.7 µM | Potency [7] 33.1 µM
inactive: Potency [5] | Potency [10] | Potency [9]

CC[C@H](NC(C)C)[C@H](O)c1ccc(O)c2[nH]c(=O)ccc12
inactive: Potency [1] | Potency [2] | Potency [3] | Potency [4] | Potency [5] | Potency [6] | Potency [7] | Potency [10] | Potency [9]

C[Si](C)(C)O[Si](C)(C)O[Si](C)(C)C
inactive: Potency [1] | Potency [2] | Potency [3] | Potency [4] | Potency [5] | Potency [6] | Potency [7]

O=c1c2ccccc2oc2ccccc12
active: Potency [2] 20 µM | Potency [6] 24.3 µM
inactive: Potency [1] | Potency [3] | Potency [4] | Potency [5] | Potency [7]

COc1ccc(C(=O)c2ccc(C)cc2)c(O)c1
inactive: Potency [1] | Potency [3] | Potency [4] | Potency [5] | Potency [7] | Potency [10]
active: Potency [2] 11.4 µM | Potency [6] 27.6 µM | Potency [9] 7.78 µM

COC=O
inactive: viability change, negative = cytotoxic [1] 0.652% [at 8.39 µM] | activity change, negative = inhibition [2] -0.731% [at 10.5 µM] | viability change, negative = cytotoxic [3] -8.98% [at 8.39 µM] | activity change, negative = cytotoxicity [4] -19.2% [at 8.39 µM] | activity, negative = inhibition [5] 0.829% [at 8.39 µM] | activation [6] -2.43% [at 8.39 µM] | viability change, negative = cytotoxic [7] 0.435% [at 8.39 µM] | activity, negative = inhibition [10] 9.85% [at 8.39 µM] | activation [9] 3.43% [at 8.39 µM]

O=C(O)c1ccc2cc(O)ccc2c1
active: Potency [2] 62.4 µM
inactive: Potency [1] | Potency [3] | Potency [4] | Potency [5] | Potency [6] | Potency [7]

CO[C@@H]1[C@@H](O[C@@H]2O[C@H](C)[C@@H](O[C@H]3C[C@@](C)(O)[C@@H](O)[C@H](C)O3)[C@H](N(C)C)[C@H]2O)[C@@H](CC=O)C[C@@H](C)[C@@H](O[C@@H]2CC[C@H](N(C)C)[C@@H](C)O2)/C=C/C=C/C[C@@H](C)OC(=O)C[C@H]1OC(C)=O
inactive: Potency [1] | Potency [2] | Potency [3] | Potency [4] | Potency [5] | Potency [6] | Potency [7]

CC(COc1ccccc1)NC(C)C(O)c1ccc(O)cc1 (configuration not stated)
inactive: Potency [1] | Potency [2] | Potency [3] | Potency [4] | Potency [5] | Potency [6] | Potency [7] | Potency [10] | Potency [9]

CCCc1nc(C)c2c(=O)[nH]c(-c3cc(S(=O)(=O)N4CCN(CC)CC4)ccc3OCC)nn12
inactive: Potency [1] | Potency [2] | Potency [3] | Potency [4] | Potency [5] | Potency [7]

FC(F)(Cl)C(F)(Cl)Cl
inactive: Potency [1] | Potency [2] | Potency [3] | Potency [4] | Potency [5] | Potency [6] | Potency [7]
